# This is one part of a sample in which hits are shown more often than they occur.
# RXFP1 antag – blocks the human relaxin receptor RXFP1. HEK293-RXFP1, relaxin-stimulated cAMP HTRF, 30 min; hits give low values. activity change, negative = inhibition, % at 57.5 µM. AID 1259400. 350,000 compounds, 0.59% hits. Q9HBX9;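 active = activity change of -60% or lower, but not beyond a set lower limit; inconclusive = change between -60% and -40%, or beyond the set limit; inactive = change above -40%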; also: % is scaled to controls: 0 for no effect and ±100 for the full control effect
# PTHR1 agonist – activates the human parathyroid hormone receptor PTHR1; Q03431; HEK293 GP2 PTHR1 cells, GloSensor cAMP luminescence, 1 h; Potency, µM (highest dose often 115 µM), without a hit: at the highest dose activation, most hits filed as activators; 410,000 compounds, 0.075% hits; AID 743266; also: potency is read from the fitted curve at half-maximal effect; nearly all actives have a fitted effect of over 55% in size
#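 HEK-293-derived GP2 cells expressing PTHR1 and a GloSensor cAMP reporter, 3,000/well, plated overnight, given luciferin plus IBMX (each 0.5 mM as added) for 1 h at 37 °C, then compound for 1 h at 37 °C. Luminescence was read after 15 min at room temperature.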
# RXFP1 agonist – RXFP1 (human) receptor agonism; Q9HBX9; HEK293T-RXFP1 cAMP TR-FRET, 30 min; response scale: percent of porcine relaxin response, buffer zero; Potency, µM (highest dose often 57.5 µM), for inactives: at the top dose activation, actives largely listed as activators; 370,000 compounds, 0.3% hits; AID 2676; also: potency is read from the fitted curve at half-maximal effect; % is scaled to controls: 0 for no effect and ±100 for the full control effect; nearly all actives have a fitted effect of over 60% in size
#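 HEK293 cells stably expressing RXFP1, treated 30 min at 37C with compounds plus PDE4 inhibitor Ro 20174; cAMP measured by HTRF TR-FRET. Normalized to buffer and 29 nM porcine relaxin; EC50 by Hill fit.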
# TSHR antagonist – blocks TSH signaling through the human TSH receptor. activity change, negative = inhibition, % at 11.5 µM. TSHR-expressing cells, TSH-stimulated cAMP HTRF, 2 h; hits give low values. 330,000 compounds, 0.2% hits. P16473;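 active = activity change below a set negative limit, meaning inhibition stronger than a set level, cut at about -70% in these data; inconclusive = activity change between two set negative limits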; also: % is scaled to controls: 0 for no effect and ±100 for the full control effect
#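 TSHR-expressing cells, 200/well, pre-treated with compound, then stimulated with EC80 TSH (4nM final) for 2 hours at 37 deg C. cAMP measured by competitive HTRF: anti-cAMP cryptate antibody in lysis buffer plus cAMP-d2, read after 30 minutes at room temperature.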
# HEK293 tox – cytotoxicity counter-screen for GLP-1 receptor inverse agonists | HEK293 cAMP-luciferase reporter cells, luminescence, 24 h | Potency, µM (titrated, usually from 38.3 µM), for inactives: at the highest dose activity change, negative = inhibition, hits mostly inhibitors | 410,000 compounds, 0.13% hits;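 also: loss of luciferase light is scored as toxicity; potency is read from the fitted curve at half-maximal effect; % is scaled to controls: 0 for no effect and ±100 for the full control effect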
#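 Here, cytotoxicity is scored as loss of luminescence. The MLSMR collection was tested on cells seeded in medium containing 10% Nu serum, with a 24 hr compound exposure preceded by 12 hours of culture.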
# NPSR antagonist – antagonists of human neuropeptide S receptor cAMP signaling | Q6W5P4 | CHO-NPSR cells, cAMP TR-FRET, antagonist mode | Potency, µM (highest dose often 38.3 µM), inactives show top-dose activity change, negative = inhibition, usual class: inhibitors | 220,000 compounds, 1% hits | AID 1461; also: potency is read from the fitted curve at half-maximal effect; % is scaled to controls: 0 for no effect and ±100 for the full control effect; nearly all actives have a fitted effect of over 50% in size
# Target sequence (Q6W5P4 whole entry, looked up): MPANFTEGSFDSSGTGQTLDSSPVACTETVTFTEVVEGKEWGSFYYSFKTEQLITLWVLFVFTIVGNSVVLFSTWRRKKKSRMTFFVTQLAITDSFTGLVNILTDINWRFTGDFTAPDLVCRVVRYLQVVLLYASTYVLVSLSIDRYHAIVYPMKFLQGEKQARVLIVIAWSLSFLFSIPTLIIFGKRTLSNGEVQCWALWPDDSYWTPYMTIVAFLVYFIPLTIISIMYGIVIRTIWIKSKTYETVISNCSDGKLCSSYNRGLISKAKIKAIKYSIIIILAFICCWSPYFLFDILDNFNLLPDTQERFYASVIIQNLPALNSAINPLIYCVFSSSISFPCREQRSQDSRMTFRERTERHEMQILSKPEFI
# Numbers without * were called inactive; i = inactive; ? = inconclusive; . = no result shown; ! = a repeat was not active; [ ] = dose if it differs, or a comment. Unless noted, calls follow the shape of the dose curve; as a rule, active = well fitted curve in the direction sought with a large enough effect; inconclusive = small, poorly fitted or top-dose-only effect, or another doubt; inactive = no such curve, though single readings can be large; an effect the other way counts as inactive or inconclusive.
SMILES,RXFP1 antag,PTHR1 agonist,RXFP1 agonist,TSHR antagonist,HEK293 tox,NPSR antagonist
CN(C)CCCNC(=O)c1ccc(-c2nc(-c3ccc(Cl)cc3)cs2)cc1,-38.3,i,2.3%,7.4,?,10µM*
Cc1ccccc1OCCC(=O)OCC(=O)NCCNC(=O)COC(=O)CCOc1ccccc1C,-73.1*,i,-0.9%,43.5,2.3%,.
Nc1sc(-c2ccccc2)cc1C(=O)O,.,.,-0.3%,7.0,.,-20.2%[46.1 µM]
N#Cc1ccsc1NC(=O)C1CCN(S(=O)(=O)c2cccs2)CC1,-69.7*,-26.7%,0.0%,-1.2,-11.4%,.
Cc1nc(OCC(C)C)c2sc3nc4c(cc3c2n1)COC(C)(C)C4,-103.5*,-11.5%,1.5%,-4.0,4.8%,0.1%
CCCCNC(=S)NNC(=O)CCn1nc(C)c(Br)c1C,29.0,i,1.6%,4.7,5.62µM*,?
COc1cc2c3nnc(-c4ccc(F)cc4)c-3cn(Cc3ccccc3F)c2cc1OC,-32.0,-7.6%,9.3%,-6.8,84.3%,-16.0%
O=C(CNC(=O)c1ccccc1F)NCC(c1cccs1)N1CCOCC1 (stereo not drawn),1.2,i,-0.1%,-5.0,?,.
CCOc1ccc(N(CC(=O)NCCOc2ccc(C)cc2)S(=O)(=O)c2ccccc2)cc1,4.2,-19.4%,-4.1%,-7.3,-28.5%,.
Oc1c(Cl)cc(CN2CCOCC2)c2cccnc12,-19.3,-0.9%,0.3%,-12.9,?,.
COc1ccc(/C=N/Nc2cc(N3CCCC3)nc(N3CCCC3)n2)cc1,-14.9,-37.4%,-1.8%,-0.8,?,12.6µM*
CC(C)c1ccc(/C=C2\Oc3c(ccc(O)c3CN3CCN(C)CC3)C2=O)cc1,-5.2,?,11.3%,-7.6,253.8%,10µM*
C=C(C)CNC(=S)N=Nc1c(O)[nH]c2ccc([N+](=O)[O-])cc12,-18.0,-6.4%,0.4%,-2.2,4.47µM*,-25.3%
COc1ccccc1C(=O)NNC(=O)c1nn(Cc2ccccc2)c(=O)c2ccccc12,?,i,1.1%,18.3,10µM*,-53.3%
O=C(COC(=O)c1cnccn1)N=c1sccn1Cc1ccccc1Cl,-11.9,i,1.1%,-4.9,-2.7%,.
O=C1CSC(=S)N1N=Cc1cccc(OCc2ccccc2)c1,-95.4*,-11.5%,.,.,3.4%,.
NC(=S)N/N=C/c1ccccc1OCCSc1ccc(Cl)cc1,-8.9,-20.4%,1.7%,-38.2,3.16µM*,-59.0%
CC(C)CN(CCNC(=O)c1cc(-c2ccc(Cl)s2)nc2ccccc12)CC(C)C,.,-23.1%,3.8%,.,2.0%,.
O=C1/C(=C/c2ccco2)Oc2c1ccc(O)c2CN1CCCCC1,-8.1,-19.4%,7.0%,5.2,i,-33.4%
CN(Cc1ccco1)S(=O)(=O)c1nnc(NC(=O)c2ccccc2Cl)s1,-9.9,-16.9%,11.2µM*!,-9.5,-7.8%,.
CCOC(=O)c1cc(-c2ccc(OC)cc2)n(CCC(=O)NCCc2ccccc2)c1C,-62.0*,i,-0.5%,.,1.6%,.
CCOC(=O)C1(N(CC)CC)Sc2cc(C)ccc2NC1=O (stereo not drawn),-14.5,i,-1.0%,-10.4,?,-25.6%[46.1 µM]
Cc1cccc(OC(=O)c2cc(-c3ccc(Cl)cc3)on2)c1C,.,i,4.1%,.,-4.8%,.
O=C(O)c1cc(-c2ccc(Br)s2)nc2ccccc12,-6.1,-1.7%,2.82µM*,-18.5,0.2%,.
O=[N+]([O-])/C=C/c1cn(Cc2ccccc2)c2ccccc12,?,-14.4%[57.5 µM],-0.4%,26.9,?,10µM*
SMILES,RXFP1 antag,PTHR1 agonist,RXFP1 agonist,TSHR antagonist,HEK293 tox,NPSR antagonist
CCOC(=O)COc1ccccc1/C=C\[N+](=O)[O-],.,-39.4%,-0.8%,?,?,7.94µM*
O=c1[nH]c(SCc2n[nH]c(=S)n2-c2ccccc2)nc2ccccc12,-11.4,i,4.7%,-0.9,21.6%,-5.5%[46.1 µM]
CC(=O)SC[C@@H](C)C(=O)N1CCC[C@H]1C(=O)N[C@@H](Cc1ccccc1)C(=O)O,13.5,.,.,.,.,.
c1ccc(COc2ncnc3c2ncn3CCCNCC(c2ccccc2)c2ccccc2)cc1,-20.5,-27.2%,.,.,11.2µM*,.
C=C1C(=C/C=C2\CCC[C@]3(C)[C@@H]([C@H](C)/C=C/[C@@H](O)C4CC4)CC[C@@H]23)C[C@@H](O)C[C@@H]1O,-72.3*,.,.,.,.,.
CCN(CC)C(=O)C1CCN(S(=O)(=O)c2ccc3c(c2)CCCN3C(=O)C2CCC2)CC1,-79.0*,-40.4%,-2.5%,-5.1,1.0%,.
Cc1ccccc1C(=O)Nc1nnc(S(=O)(=O)N(C)Cc2ccco2)s1,-2.9,-24.2%,4.6%,-11.2,3.7%,.
O=C(NNC(=O)c1ccccc1O)c1ccc(Cl)c(S(=O)(=O)N2CCc3ccccc32)c1,-72.8*,-42.7%,0.0%,.,-9.6%,.
Oc1ccc2ccccc2c1N=Nc1ccccc1F,-0.6,i,2.4%,0.7,-12.1%,4.6%
O=C1C(Nc2ccc(O)cc2)=C/C(=N/S(=O)(=O)c2cccs2)c2ccccc21,-20.5,-28.5%,-9.6%,?,?,6.31µM*
COc1ccc(CNC(=O)CCn2nc(C)c3c(C)n(-c4ccccc4)nc3c2=O)cc1OC,-11.5,-12.0%,-1.1%,.,15.9%,.
Cc1ccc(NC2=C(N3CCOCC3)C(=O)c3ccccc3C2=O)cc1,0.0,-95.6%,1.2%,2.4,10µM*,4.0%[46.1 µM]
CNc1sc(C(=O)c2cccs2)c(N)c1-c1nc2ccccc2s1,0.8,-8.4%[57.5 µM],3.5%,-14.4,?,3.16µM*
O=C(CSc1nccn1-c1ccc(F)cc1)Nc1nc2ccccc2s1,-11.0,-46.0%,-0.5%,.,-6.2%,.
COc1ccc(C(=O)Nc2ccc3nc(SCC(=O)N4CCCC4)sc3c2)cc1,-21.3,i,4.6%,.,-10.6%,.
COCCNC(=O)c1cnc2sc(N3CCC(C)CC3)nn2c1=O,-10.0,i,7.3%,.,-0.8%,.
CN(C)c1ccc(N/C=C/C(=O)c2ccco2)cc1,-64.3*,-32.4%,0.6%,-19.2,?,?
COc1ccc(CC(=O)N2CCN(c3ccccn3)CC2)cc1OC,1.8,-6.0%[57.5 µM],1.5%,-0.5,10.5%,-9.3%[46.1 µM]
CCc1nc2ccccc2n1CC(=O)N1CCN(S(=O)(=O)c2cccc(C(F)(F)F)c2)CC1,-10.9,i,0.3%,0.8,3.3%,-3.9%[46.1 µM]
